Reference: PubChem BioAssay
Active and inactive are the calls of the source. How the calls were made is not given here.

The molecules below were run on Aerobactin synthetase IucA (Klebsiella pneumoniae hvKP1) (assay: Biochemical IucA enzyme inhibition primary screen of the Spectrum library (AID 1346200;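 further: 100% = wells without compound and 0% = wells lacking enzyme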)). Details: malachite green pyrophosphate, A620, at 8 µM, stronger effect = lower value.

Row | Structure (SMILES) | activity remaining
1 | Cc1[nH]ccc2c1[nH]c1cc(=O)ccc12 | 118% (inactive)
2 | O=C(O)c1cc(=O)c2c(OCC(O)COc3cccc4oc(C(=O)O)cc(=O)c34)cccc2o1 | 115% (inactive)
3 | CON=C1C[C@]2(C[C@@H]3C[C@@H](C/C=C(\C)C[C@@H](C)/C=C/C=C4\CO[C@@H]5[C@H](O)C(C)=C[C@@H](C(=O)O3)[C@]45O)O2)O[C@H](/C(C)=C/C(C)C)[C@H]1C | 93.8% (inactive)
4 | CCOC(=O)[C@H](CCc1ccccc1)N[C@@H](C)C(=O)N1[C@H](C(=O)O)C[C@@H]2CCC[C@@H]21 | 103% (inactive)
5 | Cc1cc(C(C)(C)C)c(O)c(C(C)(C)C)c1 | 110% (inactive)
6 | CC(COc1ccccc1)NC(C)[C@H](O)c1ccc(O)cc1 (stereo not given in full) | 119% (inactive)
7 | O=C1CC(c2ccc(O)c(O)c2)Oc2cc(O)cc(O)c21 (stereo not given) | 109% (inactive)
8 | CC(C)NCC(O)c1ccc(O)c(O)c1 (stereo not given) | 82.7% (inactive)
9 | O=C(O)CN(CCN(CC(=O)O)CC(=O)O)CC(=O)O | 108% (inactive)
10 | CCCCOc1ccc(C(=O)CCN2CCCCC2)cc1 | 96.6% (inactive)
11 | Oc1cc2c(cc1O)C(c1ccccc1)CNCC2 (stereo not given) | 88.1% (inactive)
12 | CO[C@@H]1[C@@H](OC(N)=O)[C@@H](O)[C@H](Oc2ccc3c(O)c(NC(=O)c4ccc(O)c(CC=C(C)C)c4)c(=O)oc3c2C)OC1(C)C | 129% (inactive)
13 | NC[C@H]1O[C@H](O[C@H]2[C@H](O)[C@@H](O[C@H]3O[C@H](CO)[C@@H](O)[C@H](N)[C@H]3O)[C@H](N)C[C@@H]2N)[C@H](N)C[C@@H]1O | 97% (inactive)
14 | NC(=O)c1ccc[n+]([C@@H]2O[C@H](COP(=O)([O-])OP(=O)(O)OC[C@H]3O[C@@H](n4cnc5c(N)ncnc54)[C@H](OP(=O)(O)O)[C@@H]3O)[C@@H](O)[C@H]2O)c1 | 101% (inactive)
15 | CC(C)[C@@H]1CC[C@@H](C)CC1=O | 120% (inactive)
16 | CC(C)(C)NCC(O)COc1cccc2c1CCCC2=O (stereo not given) | 91.1% (inactive)
17 | COc1ccc2c(c1)CCC1C2CCC2(C)C1C[C@@H](O)C2O (stereo not given in full) | 114% (inactive)
18 | CC(=O)O[C@H]1CC[C@@]2(C)C(C[C@@H](OC(C)=O)[C@@]3(C)C4=CC(=O)O[C@@H](c5ccoc5)[C@]4(C)CCC23)C1(C)C (stereo not given in full) | 89.5% (inactive)
19 | O=C(O)c1cc(O)c2c(c1)[C@@H]([C@H]1c3cc(C(=O)O)cc(O)c3C(=O)c3c(O[C@H]4O[C@H](CO)[C@@H](O)[C@H](O)[C@H]4O)cccc31)c1cccc(O[C@H]3O[C@H](CO)[C@@H](O)[C@H](O)[C@H]3O)c1C2=O | 98.9% (inactive)
20 | CC(C)c1c(O)ccc2c1CCC1C(C)(C)CCC[C@]21C (stereo not given in full) | 116% (inactive)

Row | Structure (SMILES) | activity remaining
21 | CC(=O)Oc1ccc2c(c1)CCC1C2CC[C@@]2(C)C1C[C@@H](OC(C)=O)[C@@H]2OC(C)=O (stereo not given in full) | 97.3% (inactive)
22 | COc1cc2c(cc1OC)[C@@H]1C(=O)c3ccc4c(c3O[C@@H]1CO2)C=CC(C)(C)O4 | 118% (inactive)
23 | CC(=O)CC(=O)CCC(=O)O | 102% (inactive)
24 | CC(C)=CC1C(CO)C1(C)C (stereo not given) | 86.3% (inactive)
25 | COc1c2ccoc2nc2c(OC)c(OCC(O)C(C)(C)O)ccc12 (stereo not given) | 98% (inactive)
26 | CCCCCCCCCCCCCCCC(=O)OC[C@H](NC(=O)C(Cl)Cl)[C@H](O)c1ccc([N+](=O)[O-])cc1 | 95.5% (inactive)
27 | C#C[C@]1(O)CCC2C3CCC4=C(CCC(=O)C4)C3CC[C@@]21C (stereo not given in full) | 109% (inactive)
28 | CNc1ccccc1C(=O)N1CCc2c([nH]c3ccccc23)C1=O | 106% (inactive)
29 | CC1(C)S[C@@H]2[C@H](NC(=O)[C@H](C(=O)O)c3cccs3)C(=O)N2[C@H]1C(=O)O | 102% (inactive)
30 | O=c1[nH]c(=O)n(C2C[C@H](O)[C@@H](CO)O2)cc1C(F)(F)F (stereo not given in full) | 108% (inactive)
31 | NC(=O)c1ncn(C2O[C@H](CO)[C@@H](O)[C@H]2O)c1N (stereo not given in full) | 99.1% (inactive)
32 | C[N+](C)(C)CC(O)CC(=O)O (stereo not given) | 99.1% (inactive)
33 | O=C(CCCCCCCCCCCCC1CCCC1)Nc1ccc(S(=O)(=O)c2ccc(NC(=O)CCCCCCCCCCCCC3CCCC3)cc2)cc1 | 94.8% (inactive)
34 | O=c1cc(-c2cccc(O)c2)oc2ccc(O)cc12 | 101% (inactive)
35 | Cc1cc(=O)[nH]c(=S)[nH]1 | 95.7% (inactive)
36 | O=C1C(O)=C(O)C(=O)C(O)=C1O | 125% (inactive)
37 | CC(C(=O)O)c1ccc(C(=O)c2cccs2)cc1 (stereo not given) | 104% (inactive)
38 | COC(=O)c1c(C)cc(O)cc1O | 89.5% (inactive)
39 | CC1(C)CC[C@@]2(C(=O)O)C(C1)C1=CCC3[C@@]4(C)CC[C@H](O)C(C)(C)C4CC[C@@]3(C)[C@]1(C)C[C@@H]2O (stereo not given in full) | 99.8% (inactive)
40 | CC1=NN(c2ccccc2)C(=O)C1 | 120% (inactive)
